Assay results as given in PubChem BioAssay (Tox21).
Results filed as inconclusive are left out. Activity calls are given as the source filed them. Calls follow the shape of the dose curve; as a rule, active = well fitted curve in the direction sought with a large enough effect in the repeat runs; inconclusive = weak or mixed curves; inactive = no such curve, though single readings can be large; an effect the other way counts as inactive or inconclusive.

Key:
[1] = A CellTox Green Cytotoxicity Assay to monitor cytotoxicity in HEK293 cells - 40 hour (AID 1224871); conditions: CellTox Green fluorescence; series mostly up to 76.8 µM; also: nearly all actives have a fitted effect of over 45% in size
In short: (§1)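 Read-out: fluorescence of a cell-impermeant cyanine dye staining DNA of dead cells, proportional to cytotoxicity. HEK293, 600 cells/well with reagent, compound (23 nL DMSO) added after 5 h; reads at 0, 8, 16, 24, 32, 40 h.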

[2] = qHTS RealTime-Glo MT Cell Viability Assay in HEK293 cells - 16 hour (AID 1224872); conditions: RealTime-Glo luminescence; series mostly up to 76.8 µM; also: top concentration of the series differs between compounds; nearly all actives have a fitted effect of over 50% in size
In short: (§2)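 Reads taken at 0, 8, 16, 24, 32 and 40 h from the same wells. HEK293 cells (600/well) carried RealTime-Glo reagents from seeding, with compound added after a 5 h settle at 37 C.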

[3] = qHTS RealTime-Glo MT Cell Viability Assay in HepG2 cells - 8 hour (AID 1224873); conditions: RealTime-Glo luminescence; series mostly up to 76.8 µM; also: nearly all actives have a fitted effect of over 55% in size
In short: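 HepG2 cells mixed with RealTime-Glo MT reagents (NanoLuc plus cell-permeant prosubstrate) were seeded at 600 cells/well, incubated 5 h at 37 C/5% CO2, then pinned with compounds in DMSO; nonlytic luminescence tracked viability during 40 h treatment.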

[4] = qHTS RealTime-Glo MT Cell Viability Assay in HEK293 cells - 40 hour (AID 1224874); conditions: RealTime-Glo luminescence; max response: active compounds read low; also: nearly all actives have a fitted effect of over 50% in size
In short: (§3)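 Luminescence readout at each listed time point; HEK293, 600 cells/well, RealTime-Glo MT reagent added with cells; compounds pinned (23 nL in DMSO) after 5 h at 37 C; continuous culture at 37 C.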

[5] = A CellTox Green Cytotoxicity Assay to monitor cytotoxicity in HEK293 cells - 24 hour (AID 1224875); conditions: CellTox Green fluorescence; series mostly up to 76.8 µM; also: nearly all actives have a fitted effect of over 45% in size
In short: as §1

[6] = A CellTox Green Cytotoxicity Assay to monitor cytotoxicity in HepG2 cells - 16 hour (AID 1224876); conditions: CellTox Green fluorescence; series mostly up to 76.8 µM; also: nearly all actives have a fitted effect of over 45% in size
In short: (§4)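 HepG2, 600 cells/well premixed w/ CellTox Green; 5 h settle, 37 C/5% CO2; pintool cpd add (DMSO); 37 C, 40 h; fluorescence read at 0, 8, 16, 24, 32, 40 h.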

[7] = A CellTox Green Cytotoxicity Assay to monitor cytotoxicity in HepG2 cells - 24 hour (AID 1224878); conditions: CellTox Green fluorescence; series mostly up to 76.8 µM; also: nearly all actives have a fitted effect of over 45% in size; also: potency is read from the fitted curve at half-maximal effect
In short: as §4

[8] = A CellTox Green Cytotoxicity Assay to monitor cytotoxicity in HepG2 cells - 40 hour (AID 1224879); conditions: CellTox Green fluorescence; series mostly up to 76.8 µM; also: nearly all actives have a fitted effect of over 40% in size
In short: as §4

[9] = qHTS RealTime-Glo MT Cell Viability Assay in HEK293 cells - 0 hour (AID 1224880); conditions: RealTime-Glo luminescence; series mostly up to 76.8 µM
In short: as §3

[10] = A CellTox Green Cytotoxicity Assay to monitor cytotoxicity in HepG2 cells - 0 hour (AID 1224882); conditions: CellTox Green fluorescence; series mostly up to 76.8 µM; also: nearly all actives have a fitted effect of over 35% in size
In short: as §4

[11] = A CellTox Green Cytotoxicity Assay to monitor cytotoxicity in HepG2 cells - 32 hour (AID 1224883); conditions: CellTox Green fluorescence; series mostly up to 76.8 µM; also: nearly all actives have a fitted effect of over 50% in size
In short: as §4

[12] = A CellTox Green Cytotoxicity Assay to monitor cytotoxicity in HEK293 cells - 8 hour (AID 1224884); conditions: CellTox Green fluorescence; series mostly up to 76.8 µM; also: nearly all actives have a fitted effect of over 35% in size
In short: as §1

[13] = qHTS RealTime-Glo MT Cell Viability Assay in HepG2 cells - 16 hour (AID 1224885); conditions: RealTime-Glo luminescence; series mostly up to 76.8 µM; also: nearly all actives have a fitted effect of over 50% in size
In short: (§5)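 HepG2 suspension premixed with RealTime-Glo reagents is plated at 600 cells per well and left 5 h at 37 C/5% CO2. Compounds in DMSO then go in, and bioluminescence reflecting viable cell number is recorded over 40 h.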

[14] = qHTS RealTime-Glo MT Cell Viability Assay in HEK293 cells - 24 hour (AID 1224886); conditions: RealTime-Glo luminescence; series mostly up to 76.8 µM
In short: as §2

[15] = qHTS RealTime-Glo MT Cell Viability Assay in HEK293 cells - 8 hour (AID 1224887); conditions: RealTime-Glo luminescence; series mostly up to 76.8 µM
In short: as §3

[16] = A CellTox Green Cytotoxicity Assay to monitor cytotoxicity in HEK293 cells - 16 hour (AID 1224888); conditions: CellTox Green fluorescence; series mostly up to 76.8 µM; also: nearly all actives have a fitted effect of over 35% in size
In short: as §1

[17] = qHTS RealTime-Glo MT Cell Viability Assay in HepG2 cells - 0 hour (AID 1224889); conditions: RealTime-Glo luminescence; series mostly up to 76.8 µM; also: nearly all actives have a fitted effect of over 50% in size
In short: as §5

[18] = A CellTox Green Cytotoxicity Assay to monitor cytotoxicity in HepG2 cells - 8 hour (AID 1224890); conditions: CellTox Green fluorescence; series mostly up to 76.8 µM; also: nearly all actives have a fitted effect of over 45% in size
In short: as §4

[19] = qHTS RealTime-Glo MT Cell Viability Assay in HepG2 cells - 32 hour (AID 1224877); conditions: RealTime-Glo luminescence; series mostly up to 76.8 µM; also: nearly all actives have a fitted effect of over 55% in size
In short: as §5

[20] = A CellTox Green Cytotoxicity Assay to monitor cytotoxicity in HEK293 cells - 32 hour (AID 1224881); conditions: CellTox Green fluorescence; series mostly up to 76.8 µM; also: nearly all actives have a fitted effect of over 40% in size
In short: as §1
% is scaled to controls: 0 for no effect and ±100 for the full control effect.

COc1cccc(C(=O)NN(C(=O)c2cc(C)cc(C)c2)C(C)(C)C)c1C
active: Potency [7] 616 nM
inactive: Potency [1] | Potency [2] | Potency [3] | max response [4] -10% | Potency [5] | Potency [6] | Potency [8] | outcome [9] | outcome [10] | Potency [11] | Potency [12] | Potency [13] | Potency [14] | Potency [15] | Potency [16] | Potency [17] | Potency [18]

ClC(Cl)C(Cl)Cl
inactive: Potency [1] | Potency [2] | Potency [3] | max response [4] 0.239% | Potency [5] | Potency [19] | outcome [9] | Potency [20] | outcome [10] | Potency [12] | Potency [13] | Potency [14] | Potency [15] | Potency [16] | Potency [17] | Potency [18]

C(CCOCC1CO1)COCC1CO1 (stereo not given)
inactive: Potency [1] | Potency [2] | Potency [3] | Potency [5] | Potency [6] | Potency [19] | Potency [7] | Potency [8] | Potency [20] | outcome [10] | Potency [11] | Potency [12] | Potency [13] | Potency [14] | Potency [15] | Potency [16] | Potency [17] | Potency [18]

Oc1c(Cl)cccc1Cl
inactive: Potency [1] | Potency [2] | Potency [3] | max response [4] 0.323% | Potency [6] | Potency [19] | Potency [7] | Potency [8] | outcome [10] | Potency [11] | Potency [12] | Potency [13] | Potency [14] | Potency [15] | Potency [16] | Potency [17] | Potency [18]

O=C1CN2CCOC2(c2ccccc2Cl)c2cc(Cl)ccc2N1 (stereo not given)
inactive: Potency [1] | Potency [2] | Potency [3] | max response [4] -7.26% | Potency [6] | Potency [19] | Potency [7] | Potency [8] | outcome [9] | outcome [10] | Potency [11] | Potency [12] | Potency [13] | Potency [14] | Potency [15] | Potency [16] | Potency [17] | Potency [18]

CC(=O)C(Cl)Cl
inactive: Potency [1] | Potency [2] | Potency [3] | max response [4] 7% | Potency [5] | Potency [6] | Potency [19] | Potency [7] | outcome [9] | Potency [20] | outcome [10] | Potency [12] | Potency [13] | Potency [14] | Potency [15] | Potency [16] | Potency [17] | Potency [18]
